Measured values as given in PubChem BioAssay (NCATS).
Inconclusive results are not listed. Activity calls are given as the source filed them. Calls come from the whole dose curve; as a rule, active = well fitted inhibition curve with a large enough effect; inconclusive = small, poorly fitted or top-dose-only effect; inactive = flat fitted curve, though single readings scatter.

How the values were obtained:
Assay in all cases: qHTS profiling for inhibitors of Plasmodium falciparum proliferation (AID 504749); note: nearly all actives have a fitted effect of over 60% in size
Settings in all cases: P. falciparum in erythrocytes, SYBR Green DNA, 72 h; series mostly up to 12.8 µM
CP265 = test system: CP265
Method in brief: (§1)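 In a 72 h erythrocytic culture (37 C, humidified, 5% CO2) at 2.5% hematocrit and 0.3% starting parasitemia, compounds were tested; SYBR Green I in detergent lysis buffer stained parasite DNA overnight.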

CP266 = test system: CP266
Method in brief: as §1

CP268 = test system: CP268
Method in brief: as §1

CP269 = test system: CP269
Method in brief: as §1

CP286 = test system: CP286
Method in brief: as §1

CP291 = test system: CP291
Method in brief: as §1

CP297 = test system: CP297
Method in brief: as §1

CP305 = test system: CP305
Method in brief: as §1

CP315 = test system: CP315
Method in brief: as §1

CP325 = test system: CP325
Method in brief: as §1

CP329 = test system: CP329
Method in brief: as §1

CP335 = test system: CP335
Method in brief: as §1

DFO2036 = test system: DFO2036
Method in brief: as §1

DIV17 = test system: DIV17
Method in brief: as §1

DIV30 = test system: DIV30
Method in brief: as §1

Dd2 = test system: Dd2
Method in brief: as §1

ECU = test system: ECU
Method in brief: as §1

FAB9 = test system: FAB9
Method in brief: as §1

GB4 = test system: GB4
Method in brief: as §1

HB3 = test system: HB3
Method in brief: as §1

ICS = test system: ICS
Method in brief: as §1

JCK = test system: JCK
Method in brief: as §1

N140 = test system: N140
Method in brief: as §1

P93_24 = test system: P93_24
Method in brief: as §1

P94_40 = test system: P94_40
Method in brief: as §1

PAD = test system: PAD
Method in brief: as §1

PC15 = test system: PC15
Method in brief: as §1

PC26 = test system: PC26
Method in brief: as §1

PC49 = test system: PC49
Method in brief: as §1

SC27B = test system: SC27B
Method in brief: as §1

TAB109 = test system: TAB109
Method in brief: as §1

TAB113 = test system: TAB113
Method in brief: as §1

TAB165 = test system: TAB165
Method in brief: as §1

W2 = test system: W2
Method in brief: as §1

Measured: Potency

Nc1nc(NC2CC2)c2ncn([C@H]3C=C[C@@H](CO)C3)c2n1
inactive: CP265 | CP266 | CP268 | CP269 | CP286 | CP291 | CP297 | CP305 | CP315 | CP325 | CP329 | CP335 | DFO2036 | DIV17 | DIV30 | Dd2 | ECU | FAB9 | GB4 | HB3 | ICS | JCK | N140 | P93_24 | P94_40 | PAD | PC15 | PC26 | PC49 | SC27B | TAB109 | TAB113 | TAB165 | W2
